From PubChem BioAssay
This is a sample that favours compounds with a hit; in the whole collection about 11% have one here.
NPR1 antag = human Npr1 receptor antagonism. 76,000 compounds, 1.6% hits. Potency, µM (titrated, usually from 46.3 µM), most hits filed as inhibitors. HEK293 hNpr1 GloSensor cGMP, ANP-stimulated luminescence. AID 1347048; calls by dose curve; also: nearly all actives have a fitted effect of over 60% in size
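HEK293 cells stably expressing human Npr1 and cGMP GloSensor pGS-40F, loaded 2 h with 2% GloSensor reagent, given compound 30 min at room temperature. Luminescence read before and 20 min after 0.1 nM hNppA.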
3T3 cytotox = kills NIH 3T3 cells | NIH 3T3 viability, CellTiter-Glo ATP luminescence, 48-72 h | Potency, µM (highest dose often 96.7 µM), most hits filed as inhibitors | 94,000 compounds, 4.3% hits | AID 1345082; also: nearly all actives have a fitted effect of over 55% in size
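NIH 3T3 cells at 400 cells/well received 23 nL of compound by pintool and were incubated 48 or 72 h at 37 °C. Viability was read as ATP-coupled CellTiter-Glo luminescence.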
FLuc inh = inhibitors of firefly (Photinus pyralis) luciferase. 76,000 compounds, 2.5% hits. P08659. AID 1347043. Potency, µM (highest dose often 115 µM), actives largely listed as inhibitors. purified P. pyralis luciferase, luminescence, biochemical; also: nearly all actives have a fitted effect of over 65% in size
Target sequence (P08659 whole entry, looked up): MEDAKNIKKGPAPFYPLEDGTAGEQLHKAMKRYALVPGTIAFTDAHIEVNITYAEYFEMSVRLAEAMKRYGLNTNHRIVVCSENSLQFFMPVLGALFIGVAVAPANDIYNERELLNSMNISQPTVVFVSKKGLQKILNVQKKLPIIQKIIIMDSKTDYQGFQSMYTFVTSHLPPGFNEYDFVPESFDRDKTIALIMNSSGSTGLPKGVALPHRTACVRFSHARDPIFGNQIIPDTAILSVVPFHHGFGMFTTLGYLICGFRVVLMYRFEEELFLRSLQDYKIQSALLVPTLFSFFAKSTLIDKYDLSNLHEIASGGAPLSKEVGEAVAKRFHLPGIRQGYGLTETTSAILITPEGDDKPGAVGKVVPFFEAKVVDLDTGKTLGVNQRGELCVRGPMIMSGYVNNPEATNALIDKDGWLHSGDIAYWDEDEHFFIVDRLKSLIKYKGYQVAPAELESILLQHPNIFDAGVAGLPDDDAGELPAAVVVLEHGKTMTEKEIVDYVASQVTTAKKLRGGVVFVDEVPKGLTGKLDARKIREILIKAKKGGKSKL
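Luminescence read by CCD imaging after purified firefly luciferase (10nM final) was added to substrate buffer holding 10uM D-luciferin and 10uM ATP, pH 7.5, pre-dosed with compound.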
HEK cytotox = kills HEK 293 cells; HEK 293 viability, ATP luminescence (CellTiter-Glo), 48-72 h; Potency, µM (titrated, usually from 115 µM), hits mostly inhibitors; 94,000 compounds, 6.6% hits; also: nearly all actives have a fitted effect of over 60% in size
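HEK 293 cells at 250 cells/well were exposed to compounds by pintool transfer for 48 or 72 hr at 37 degree Celsius, 5% CO2. Viability was read as ATP-coupled luminescence with CellTiter-Glo after 10 min at room temperature.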
A number is an active result; . = inactive; ? = inconclusive; / = no result shown. Unless noted, calls follow the shape of the dose curve; as a rule, active = well fitted curve in the direction sought with a large enough effect; inconclusive = small, poorly fitted or top-dose-only effect, or another doubt; inactive = no such curve, though single readings can be large; an effect the other way counts as inactive or inconclusive.

SMILES	NPR1 antag	3T3 cytotox	FLuc inh	HEK cytotox
CN(C)CCNCc1ccc(-c2ccccc2)o1	.	.	.	.
O=C(Cc1cccnc1)N1CCC2(CC1)CC(N1CCN(c3ccccn3)CC1)CCO2 (stereo not drawn)	/	.	/	?
Cc1noc(C)c1[S+](=O)([O-])N1CCCC(C(=O)N2CCC(c3nc4ccncc4[nH]3)C2)C1 (stereo not drawn)	/	.	/	.
O=C(COc1ccccc1)N1CCOCC12CCN(Cc1ccccc1)CC2	.	?	.	44.7µM
COc1cccc(CN2CCOC3(CCN(Cc4cccc(Cl)c4)CC3)C2=O)c1	.	?	.	79.4µM
O=C(NC1CCCC1)N1CCN(C(=O)c2nc3cccnc3n(C3CCCC3)c2=O)CC1	/	?	/	.
COc1ccc(-c2c(C(=O)NCCCc3ccccc3)nc3sccn23)cc1	/	35µM	/	?
CC(C)(C)c1ccc(-n2ncc3c2CCCC3NC(=O)c2c[nH]c(=O)[nH]c2=O)cc1 (stereo not drawn)	8.9µM	?	?	32µM
O=C(NCCCc1ccccc1)c1n[nH]c2c1CN(C(=O)c1ccc(F)cc1F)CC2	.	?	.	79.4µM
CN(Cc1cccc(C(F)(F)F)c1)C(=O)Cc1cccc(Cl)c1	.	.	?	?
Cc1cccc(C)c1-c1nnc2ccc(C(=O)NCCc3ccccc3F)cn12	/	.	/	?
O=C(C1CCCN1c1nccc(Nc2ccccc2F)n1)N1CCN(Cc2ccccc2)CC1 (stereo not drawn)	/	?	/	32µM
COc1ccc(-c2cc(N3CCC(NC(=O)c4cccc(C#N)c4)C3)n[nH]2)cc1 (stereo not drawn)	.	?	.	35µM
COc1ccccc1-c1cnc2n[nH]c(-c3sccc3C)c2n1	.	?	.	89.1µM
N#Cc1ccc(CN2CCC3(C2)NC(=O)c2ccccc2O3)cc1 (stereo not drawn)	.	.	.	.
CN(C)C(=O)c1ccc2c(c1)NC(C)(COc1ccc3[nH]ccc3c1)CO2 (stereo not drawn)	.	.	.	?
CCn1cc(-c2ccc(Cl)cc2)cc1C(=O)N1CCN(C(C)C)CC1	.	40µM	.	?
COc1cccc(C(=O)N2CCc3nc(C(C)C)nc(-c4ccc(O)cc4)c3CC2)c1	/	?	/	.
COc1ccccc1Nc1ccnc(N2CCN(C(=O)c3ccccc3Cl)CC2)n1	/	40µM	/	?
Cc1nn(C(=O)CCCC(=O)N2CCCC2c2nc(C3CCOCC3)no2)c2ccccc12 (stereo not drawn)	.	.	.	.
Cc1ccc(-c2ccccc2CN2CCN(C(=O)Nc3ccccc3)CC2)cc1Cl	/	?	/	31.6µM
O=C(Nc1ccccc1)N[C@H]1CO[C@H]2[C@@H]1OC[C@@H]2n1cc(CC2CCCCC2)nn1	.	?	.	.
CCOCCNC(=O)c1cc(-c2ccccc2C(F)(F)F)nc2c1cnn2C	/	.	/	?
COc1ccc(-c2noc(C(=O)O)c2[C@H](C)O)cc1	.	.	.	.
CN(C)c1cc(=O)c2ccnc(-c3ccccc3F)c2o1	.	45µM	.	?
SMILES	NPR1 antag	3T3 cytotox	FLuc inh	HEK cytotox
CCCCNC(=O)CC(c1cccc(OC)c1)c1c[nH]c2ccccc12 (stereo not drawn)	.	?	.	79.4µM
O=C(c1ccco1)N1CCCn2cc(-c3ccccc3F)nc21	.	.	.	.
Cc1cc(C)cc(NC(=O)Cn2c(-c3cccc(Cl)c3)nc(C)c(CCO)c2=O)c1	.	.	.	?
O=C(Nc1ccncn1)[C@@H]1C[C@@H](c2ccc(F)cc2)N(Cc2ccccc2)C1	.	79.4µM	.	100µM
O=C1CC2(CCN(C(=O)c3ccc(C(F)(F)F)cc3)CC2)Oc2cc(Cl)ccc21	.	25.1µM	.	35.5µM
CCOc1cccc(CN2C[C@@H]3C(=O)N(CCN4CCc5ccccc5C4)C(=O)[C@@H]3C2)c1	.	?	.	?
COc1ccc(-n2c(=O)c(C(=O)NCc3ccc4c(c3)OCO4)nc3cccnc32)cc1	/	.	/	.
CCCCCC(=O)N1CCC(=O)N(CCOC)C[C@H]2COc3ccccc3[C@H]21	/	?	/	.
COc1ccc(-c2cnc3n[nH]c(-c4sccc4C)c3n2)cc1OC	.	?	.	63.1µM
CCOc1cccc(CN2CCc3c(c(CN(C(C)=O)c4ccccc4)nn3C)C2)c1O	/	.	/	.
COc1ccccc1CC(=O)NCCn1ccn2nc(-c3ccc(C)c(C)c3)cc2c1=O	.	.	.	.
CC(=O)N1CCN(Cc2ccccc2-c2ccccc2F)CC1	/	?	/	.
CC1(C)[C@H]2CC[C@@H](CNC(=O)c3ccc(Cl)cc3)[C@@H]1C2	.	40µM	.	?
O=C(CCC[C@H]1NC[C@@H]2C[C@H]1CN(Cc1ccccc1)C2)NCCCN1CCCc2ccccc21	.	.	.	.
CCc1ccc(C(=O)N2CCC(Oc3nccnc3N(C)C)C2)cc1 (stereo not drawn)	.	.	?	?
O=C1[C@@H]2C[C@@H](CN2Cc2ccc(F)cc2)Oc2ccccc2N1CC1CC1	.	?	.	?
Cc1noc2c(N3CCOCC3)cc(-c3ccsc3)nc12	.	28µM	.	?
CC(C)CCN1CCOc2cc([S+](=O)([O-])Nc3cccnc3)ccc2C1	.	28µM	.	?
O=C(c1ccc(Cl)s1)N1CCC2(CC1)CN(c1ccncn1)CC2CO (stereo not drawn)	?	?	.	50µM
CCCc1noc(-c2cn(C3CCN(C(=O)c4ccc(F)c(F)c4)CC3)nn2)n1	.	13µM	.	?
CC(C)(C)C(=O)N1CCC[C@@H]1C(=O)N1CCCC(c2nc3ccncc3[nH]2)C1 (stereo partly drawn)	/	.	/	.
COc1ccc(C2(C(=O)N(C)Cc3ccc(OC(F)(F)F)cc3)CCOCC2)cc1	/	?	/	50µM
CC1(CCCCc2ccccc2)COc2ccc(C(=O)NCc3ccncc3)cc2N1 (stereo not drawn)	?	?	.	89µM
CN(C)CCNC(=O)C[C@@H]1CCNC[C@@H]1Cc1cc(-c2ccc(C(C)(C)C)cc2)on1	.	40µM	.	32µM
Cc1noc2c(-c3cccnc3)cc(-c3cccs3)nc12	.	?	.	?
SMILES	NPR1 antag	3T3 cytotox	FLuc inh	HEK cytotox
O=C1NC2(CCN(Cc3ccc(OC(F)(F)F)cc3)C2)Oc2ccccc21 (stereo not drawn)	.	?	.	?
c1ccc2sc([C@H]3CCN(C4CCC4)C3)nc2c1	22.4µM	.	1.58µM	?
Cn1nc(-c2nncn2CC2CC2)c2c1CCN(C(=O)Cc1c[nH]c3ccccc13)C2	.	.	.	.
COc1ccc2[nH]c3c(c2c1)CCNC31CCN(C(=O)C2CCN2C2CCCCC2)CC1 (stereo not drawn)	.	?	.	?
CCCc1nnc(C[C@@H]2C[C@@H](C(C)C)[C@H](CNc3cccnc3)C=C2C)o1	.	25µM	.	89µM
CCN1C(=O)C2(CCN(S(=O)(=O)Cc3ccc(Cl)cc3)CC2)c2ccccc21	.	25µM	.	35µM
CC(NC(=O)c1csc2nc(-c3cccc(C(F)(F)F)c3)cn12)c1ccncn1 (stereo not drawn)	.	?	40µM	?
CS(=O)(=O)N1CCC(OC2CCN(C(=O)Nc3cccc(Cl)c3)CC2)CC1	.	?	.	?
CCOc1cc(=O)n2c(c1C(=O)Nc1ccc3c(c1)OCCO3)CCCCC2	.	.	39.8µM	.
